Hits are enriched below; roughly 2.8% of the tested compounds scored in any of these assays.
PP1 counter – counter-screen for PP5 inhibitors: inhibitors of human PP1-alpha; P62136; purified PP1alpha, OMFP fluorescence; inhibition, % at 6.7 µM; 320,000 compounds, 0.9% hits; AID 2235;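 active = inhibition above the mean inhibition of all tested compounds plus 3 SD, computed separately for each screening campaign, cut at about 15% in these data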
PP5 primary – PP5 (human) phosphatase inhibition. 320,000 compounds, 0.18% hits. AID 1987. purified PP5c, OMFP substrate fluorescence. inhibition, % at 6.7 µM;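 active = inhibition above the campaign's mean inhibition across all tested compounds plus 3 SD, cut at about 9.5% in these data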;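 note: 0% = DMSO only and 100% = 100 µM cantharidin control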
KLK7 zymogen act – proKLK7 (human) activation, primary screen; P49862; purified proKLK7, EDANS-DABCYL substrate fluorescence; 100% is mature enzyme control, 0% vehicle; activation, % at 7 µM; 370,000 compounds, 0.9% hits;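 active = activation above the mean of all tested compounds plus 3 SD, computed per campaign excluding outliers beyond control limits, cut at about 13% in these data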
NR1D1 modulator – modulates human Rev-erb alpha binding to DNA; AID 1259318; Rev-erbα–FITC-DNA binding, fluorescence polarization, 90 min; P20393; activity, % at 10 µM; 370,000 compounds, 0.79% hits;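 active = activity above about 14%, limit read from the data; passing the limit was not always enough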;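 note: 0% = DMSO wells with 35 nM protein and 100% = DMSO wells with 750 nM protein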
Target sequence (P20393 whole entry, looked up): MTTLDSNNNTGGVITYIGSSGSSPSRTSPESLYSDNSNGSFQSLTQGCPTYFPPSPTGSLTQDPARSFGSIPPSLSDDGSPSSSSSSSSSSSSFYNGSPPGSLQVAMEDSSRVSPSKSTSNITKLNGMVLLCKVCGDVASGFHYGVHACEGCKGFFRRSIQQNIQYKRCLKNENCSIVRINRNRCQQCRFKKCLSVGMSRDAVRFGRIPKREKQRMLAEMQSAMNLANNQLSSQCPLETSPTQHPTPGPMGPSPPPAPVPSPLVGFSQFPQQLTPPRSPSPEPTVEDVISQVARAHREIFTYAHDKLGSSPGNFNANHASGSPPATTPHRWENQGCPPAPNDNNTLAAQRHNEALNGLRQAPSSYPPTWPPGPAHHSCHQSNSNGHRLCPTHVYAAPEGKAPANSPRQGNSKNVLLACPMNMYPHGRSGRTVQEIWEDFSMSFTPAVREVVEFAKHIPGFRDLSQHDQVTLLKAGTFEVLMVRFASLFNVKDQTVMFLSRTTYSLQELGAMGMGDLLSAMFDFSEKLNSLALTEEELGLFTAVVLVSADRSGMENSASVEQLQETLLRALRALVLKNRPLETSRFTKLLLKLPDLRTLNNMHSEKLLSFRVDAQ
GASC-1 inh – blocks human GASC-1 demethylase activity; Q9H3R0; GST-JMJD2C(1-420) H3K9me3 demethylation, DELFIA europium; inhibition, % at 2.35 µM; 330,000 compounds, 0.069% hits; AID 2099;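 active = more than half of a compound's replicate wells show inhibition beyond 50%, single wells judged on their own value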;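 note: signal counts dimethyl H3K9 product captured on neutravidin plate; 0% = median of DMSO wells and 100% = 0.3 times that DMSO median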
PG9 binder – small molecules binding HIV-1 gp120 antibody PG9. inhibition, % at 6.7 µM. 360,000 compounds, 0.43% hits. AID 624416. TR-FRET gp120-PG9 antibody binding; in the data active = inhibition above about 8.5%
Rev-erbA confirm – Rev-erb alpha (human) modulation, hit confirmation; 3,000 compounds, 61% hits; shares compounds with NR1D1 modulator; Rev-erb alpha FITC-DNA binding, fluorescence polarization, 90 min; activation, % at 25 µM;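 active = activation at or above a set limit, or at least 3 SD above the negative control mean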;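 note: 0% = 35 nM protein with DMSO and 100% = 750 nM protein high control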
RORg DNA counter – counter-screen for Rev-erb alpha modulators: RORgamma DNA binding; shares compounds with NR1D1 modulator; IC50, µM; 910 compounds, 8% hits; purified RORgamma protein-FITC-DNA binding, fluorescence polarization;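 active = Compounds whose fitted half-maximal concentration for disrupting protein-DNA binding is below 10 micromolar; the record names Rev-erb in its text, so the target is in doubt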
An asterisk follows results filed as active; x = not tested or not shown.

SMILES	PP1 counter	PP5 primary	KLK7 zymogen act	NR1D1 modulator	GASC-1 inh	PG9 binder	Rev-erbA confirm	others
CCOC(=O)[C@@]12CCCC=C1N(CCc1ccc(Cl)cc1)C(=O)[C@H]2CC(=O)NCC12CC3CC(CC(C3)C1)C2	x	x	1	4	x	x	x
CCN(C)c1nc(C)nc2c1nnn2Cc1ccccc1	x	x	0	3	x	x	x
Fc1ccc2nc(Nc3nc4c(F)cc(F)cc4s3)sc2c1	0	-2	-1	53*	3	1	41*	RORg DNA counter=>40
C/C(=N/NC(=O)CN1CCN(Cc2ccccc2Cl)CC1)c1cccc(O)c1	x	x	0	3	x	x	x
O=C(Cn1c(=S)[nH]c2ccccc2c1=O)NCCc1ccccc1	6	5	1	31*	0	5	31*	RORg DNA counter=>40
Cc1ccc(OCc2nnc(SCC(=O)c3ccccc3)n2-c2ccccc2)cc1	10	4	1	-3	2	-3	x
Cc1cc(Br)cn2c(Cc3ccccc3C(F)(F)F)c(-c3cccc(Cl)c3)nc12	x	x	1	24*	x	1	0
CCn1c(=NC(=O)C2COc3ccccc3O2)sc2c(OC)ccc(OC)c21 (centres undefined)	-5	0	-1	47*	-2	-1	18
O=C(OCC(=O)N1CCCc2ccccc21)c1cc(Br)ccc1O	-2	-2	0	36*	5	-1	26*
CCCCn1c(SC(C)C(=O)NCC2CCCO2)nc2cc(C(=O)OC)ccc2c1=O (centres undefined)	-4	2	0	40*	-2	-1	32*	RORg DNA counter=>40
C=CCn1c2ccccc2n2nc(C)c(=O)nc12	-3	1	4	-1	-11	1	x
COc1ccccc1C(=O)Nc1nc2ccccc2s1	-3	3	-2	34*	-6	0	41*	RORg DNA counter=>40
CCOC(=O)CCCCCC(=O)Nc1ccc2c(c1)C(=O)N([C@H](C)CO)C[C@@H](C)[C@@H](CN(C)S(=O)(=O)c1ccc(C)cc1)OCCCC[C@H](C)O2	x	x	0	1	x	-1	x
CC1(C)CC(=O)N(CC(=O)N2CCN(Cc3ccc4c(c3)OCO4)CC2)c2ccccc2S1(=O)=O	x	x	1	2	x	x	x
COC(=O)c1ccc(S(=O)(=O)NCCSc2nnc3c4ccccc4n(C)c3n2)cc1	-2	4	x	29*	-9	x	18*
Clc1ccc(-n2c(SCc3cccc4ccccc34)nnc2-c2ccco2)cc1	x	x	1	0	x	x	x
COc1cccc(-c2nc3sc4c(c3c(=O)[nH]2)CCCCC4)c1	-1	2	0	26*	-3	-1	2
O=C1c2cccc3c(O)ccc(c23)C(=O)N1c1ccc(Cl)cc1	-9	-10	-2	60*	-7	0	53*	RORg DNA counter=9.4*
O=C(CSc1nnc(-c2n[nH]c3ccccc23)n1-c1ccccc1)Nc1cccc(Cl)c1	-2	5	0	7	-3	2	x
COc1ccc(OC)c2c1sc(=NC(=O)C1CCCCC1)n2C	2	-1	0	44*	2	1	-15
COCCCNC(=O)CSc1nnc(-c2ccncc2)n1-c1ccc(OC)cc1	x	x	1	-3	x	x	x
COc1ccc(S[C@]2(C(=O)N3CCCC3)CC(=O)N(C(=O)c3ccccc3)[C@@H]2c2ccc(OC)cc2)cc1	x	x	1	1	x	x	x
C[C@H]1COc2cccc(F)c2S(=O)(=O)N1C	x	x	-1	-1	x	x	x
CCc1nnc(NC(=O)CSc2nc3c(cc2C#N)CCCC3)s1	-2	3	1	34*	-1	-1	23*
CCc1ccc(CNC(=O)CCCn2c(=O)c3cccn3c3cccnc32)cc1	9	0	-5	1	5	2	x
SMILES	PP1 counter	PP5 primary	KLK7 zymogen act	NR1D1 modulator	GASC-1 inh	PG9 binder	Rev-erbA confirm	others
CCOC(=O)c1sc(NC(=O)c2cc3ccccc3o2)nc1C	-2	0	0	30*	15	3	5
CC[n+]1c(/C=C/Nc2ccccc2)sc2ccccc21	0	3	0	1	-27	1	x
FC(F)(F)c1cc(-c2ccco2)nc(-n2nnc3ccccc32)n1	0	0	0	21*	-3	-3	1
Cc1cc(C)n2nc(-c3ccc(Br)cc3)cc2n1	-3	4	0	27*	-4	-2	3
CN1CCS/C1=C\C=C1/SC(=S)N(CC(=O)O)C1=O	x	x	0	293*	-3	-17	173*	RORg DNA counter=>40
CCCCc1c(-c2ccccc2OC)ncn1Cc1cc(F)ccc1F	x	x	0	0	x	-1	x
CC1=CC(=C(C#N)C#N)C=C(C)N1CCN1CCN(C(=O)Nc2ccc(Cl)c(Cl)c2)CC1	-5	-2	0	41*	-7	1	26*
CC[n+]1c(/C=C(\C)SC)sc2ccccc21	2	2	0	x	-5	-1	x
O=C(NCC1CCCO1)c1cn(Cc2ccccc2)nc1-c1ccccc1 (centres undefined)	-3	-2	0	27*	x	1	-5
COCc1cn(-c2ccc3c(c2)[C@]2(CC(=O)N(C)C2c2ccccc2)C(=O)N3CC(C)C)nn1 (some centres undefined)	x	x	0	-4	x	x	x
Cc1ccc(-c2cc(C(=O)NCCCN3CCCC3)c3ccccc3n2)cc1C	-3	-1	9	0	4	0	x
Cc1nc2ncc(Br)cc2[nH]1	-2	-1	0	-1	-19	-1	x
Cc1nn2c3c(cnc2c1-c1ccccc1)C(=O)CC(c1ccccc1)C3 (centres undefined)	-3	0	0	39*	2	2	19*
COc1ccc(C(C)=O)cc1COC(=O)c1ccc(OCc2c(C)noc2C)cc1	2	3	0	16*	5	7	12
CCCC(=O)N=c1sc2c(OC)ccc(OC)c2n1C	-1	1	-1	40*	6	-3	17
C=CCn1c(SCC(=O)Nc2ccccc2OCC)nnc1-c1ccc(C(C)(C)C)cc1	x	x	0	-11	x	x	x
CCC[C@H]1[C@@H](NCc2cccs2)CC[C@@]23CCCN2C(=O)CCC[C@@H]13	x	x	x	21*	x	x	11*
CCC(=O)N1CCc2cc(Br)c(S(=O)(=O)NC3CCN(Cc4ccccc4)CC3)cc21	x	x	0	0	x	x	x
